Measured values taken from PubChem BioAssay AID540317 (National Center for Advancing Translational Sciences (NCATS), 2011).
Hit rate of the full screen: of about 390,000 compounds, about 2,200 (0.56%) were called active. Roughly 3% stayed inconclusive and do not appear here. The list comes from a sample in which actives are over-represented; it also holds similar structures and randomly drawn compounds. Values without a mark were called inactive. Calls follow the shape of the dose curve; as a rule, active = well fitted inhibition curve with a large enough effect; inconclusive = small, poorly fitted or top-dose-only effect; inactive = no such curve, though single readings can be large or run the other way.

Each molecule was assayed against Chromobox protein homolog 1 (Homo sapiens) (UniProt P83916) (assay: HTS for Inhibitors of HP1-beta Chromodomain Interactions with Methylated Histone Tails). Conditions: AlphaScreen HP1-beta / biotin-H3K9me3 peptide binding; series mostly up to 114 µM; activity change, negative = inhibition: at the top concentration.
Chain of Chromobox protein homolog 1 (Homo sapiens) (P83916 whole entry, looked up): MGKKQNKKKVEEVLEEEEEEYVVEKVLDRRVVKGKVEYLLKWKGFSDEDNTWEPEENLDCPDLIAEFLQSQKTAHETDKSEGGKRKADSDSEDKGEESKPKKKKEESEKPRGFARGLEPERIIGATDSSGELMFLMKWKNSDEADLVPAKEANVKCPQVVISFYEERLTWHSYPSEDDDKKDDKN
Method in brief: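 AlphaScreen: HP1-beta (50 nM) preformed 30 min with biotin-H3(1-18)K9me3 peptide (50 nM) in PBS pH 7.4, 0.01% Tween-20. Compound added for 30 min at RT, then streptavidin donor/nickel chelate acceptor beads (10 ug/mL) for 30 min.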
Also: nearly all actives have a fitted effect of over 70% in size.
Potency is read from the fitted curve at half-maximal effect.

SMILES | activity change, negative = inhibition | Potency
O=C1C=CC(=O)N1c1ccc(N2CCCCC2)cc1 | – | 15.8 µM (active)
CCCCNC(=O)Cn1c(SCc2cccc(Cl)c2)nc2ccncc21 | 22.8% [at 57 µM] | –
COC(=O)c1ccc(NC(=O)CCc2c(C)nn(-c3ccc(N4CCCC4)nn3)c2C)cc1 | 39.1% | –
COc1ccc(CNC(=O)CSCc2nc(-c3ccccc3F)oc2C)cc1 | 37.2% | –
COc1ccc(Br)cc1C1C2C=CCC(C)C2C(=O)N1Cc1ccccc1 (centres undefined) | 31.3% | –
Cc1cc(C=O)c(C)n1-c1ccc(NC2CCCCC2)c([N+](=O)[O-])c1 | – | 25.1 µM (active)
COc1ccc(CCN2C(=O)N(c3cccc(OC)c3)C(=O)C2CC(=O)Nc2ccccc2)cc1 (centres undefined) | 46.9% | –
COc1cccc(CNC(=O)CCc2nc(-c3ccc(C)cc3)no2)c1 | 58.9% | –
O=c1[nH]c2ccccc2n2c(-c3ccccc3)nnc12 | – | 5.62 µM (active)
Cc1cc([N+](=O)[O-])c(NC2CCCCC2)c([N+](=O)[O-])c1 | – | 15.8 µM (active)
O=C(COc1ccccc1[N+](=O)[O-])NC1CC1 | 39.7% | –
COC(=O)c1ccccc1NC(=O)Cn1c(=O)n(-c2cccc(C(F)(F)F)c2)c(=O)c2c(C)c(C)sc21 | 12.3% | –
CCN1/C(=C/C(=S)Nc2ccccc2)Sc2ccccc21 | – | 50.1 µM (active)
CCN1CCN(c2ccc([N+](=O)[O-])cc2C(=O)c2ccc(Cl)cc2)CC1 | -17.5% | –
CCn1c2c(c(=O)n3ncc(C(=O)N4CCN(c5ccccc5)CC4)c13)CN(Cc1ccc(OC)cc1)CC2 | 38.7% [at 57 µM] | –
COc1ccc(-c2ccc(C3C4C=CCCC4(C)C(=O)N3Cc3ccccc3)c(F)c2)cc1OC (centres undefined) | 14.5% | –
O=[N+]([O-])c1ccc(Oc2ccc(F)cc2Br)c2ccncc12 | – | 50.1 µM (active)
COc1ccc(Cl)cc1NC(=O)CN(C)CC(=O)Nc1ccc2c(c1)OCO2 | 26.1% | –
N#Cc1cc2[nH]c(=O)c(=O)[nH]c2cc1[N+](=O)[O-] | 2.3% | –
CN(C)C(=O)CSc1n[nH]c(-c2ccco2)n1 | 2.01% | –
CC1(C)CCc2cc(S(=O)(=O)N3CCN(c4nc(-c5cccs5)nc5ccccc45)CC3)ccc2O1 | 19.3% | –
C=C(C)C(=O)Nc1cccc(C2=NOC3(C2)C[C@H](C(N)=O)N(C(=O)C(c2ccccc2)c2ccccc2)C3)c1 (some centres undefined) | – | 12.6 µM (active)
O=C1Nc2ccc(Br)cc2/C1=N/N=C/C1=C(N2CCOCC2)C(=C\c2ccccc2)/CC1 | – | 5.62 µM (active)
COC(=O)c1ccccc1NC(=O)C(Cc1ccccc1)N1Cc2ccccc2C1=O (centres undefined) | 44.1% | –
CCOC(=O)C1=C(CC)Nc2ccccc2N=C1N | -17.5% | –

SMILES | activity change, negative = inhibition | Potency
CCCN1CCC(=O)N(C(CSc2ccc(OC)cc2)Cc2ccccc2)CC1 (centres undefined) | 30.4% | –
Cc1ccccc1CS(=O)(=O)CC1Nc2ccc(C(=O)NCc3ccc(Cl)cc3)cc2NC1=O (centres undefined) | 7.19% | –
NS(=O)(=O)c1cc(C(=O)OCC(=O)NNC(=O)c2ccccc2)ccc1Cl | 20.8% | –
COC(=O)c1ccc(/C=N/N2C(C)CCCC2C)cc1 (centres undefined) | -18.2% | –
Cc1cc(NS(=O)(=O)c2ccc(NC(=O)c3ccccc3C)cc2)nc(C)n1 | 30.7% | –
COc1ccc(Cl)cc1NC(=O)CCC(=O)c1ccc(C)cc1 | 32.3% | –
Cc1ccc(Cl)cc1NC(=O)CSc1nccn1C | -1.93% | –
COc1ccc(Cl)cc1NC(=O)CN(C)C(=O)CNC(=O)C12CC3CC(CC(C3)C1)C2 | 9.71% | –
O=C1C[C@@H](c2ccc3ccccc3c2)N1S(=O)(=O)c1ccccc1[N+](=O)[O-] | 11.9% | –
COc1ccc(C(CCN2CCOCC2)c2c(OC)cc(OC)c3c2OC(=O)CC3c2ccc(OC)cc2)cc1 (centres undefined) | -21.1% | –
Cc1cc(Nc2cc(N3CCN(C)CC3)nc(Sc3ccc(NC(=O)C4CC4)cc3)n2)n[nH]1 | 9.95% | –
CN(Cc1ccccc1)C(=O)c1cc2c(=O)n(C)c3ccccc3c2s1 | 15.5% | –
COc1ccc(-c2onc(C)c2C)cc1S(=O)(=O)NCCc1ccccc1 | 17.1% | –
COc1cccc(CNC(=O)c2ccc3c(c2)sc2nc(-c4cccc(OC)c4)cn23)c1 | 37.8% | –
C=CCn1c(=S)[nH]c2scc(-c3ccco3)c2c1=O | – | 35.5 µM (active)
COc1cccc(N2CC(NC(=O)/C=C\c3ccccc3)CC2=O)c1 (centres undefined) | 5.02% | –
Clc1ccccc1CSc1nncn2c1cc1occc12 | 4.73% | –
CCCC1CCC(=NNC(=S)NCCc2ccccc2)CC1 (centres undefined) | – | 44.7 µM (active)
FC(F)(F)c1cc(Nc2nc3ccccc3c3nncn23)ccc1Cl | 26.1% | –
CC1=C(c2ccc(C)c(C)c2)S(=O)(=O)NC1=NCc1ccccc1Cl | -2.94% | –
Cc1cccc(N2CCN(C(=O)c3ccc(Nc4nc5ccccc5n5nnnc45)cc3)CC2)c1C | 11.1% | –
COc1ccc2c(c1)CCc1c(C(=O)Nc3cc(C)ccc3O)noc1-2 | 27.4% | –
Cc1ccc(F)cc1S(=O)(=O)N1CCC(c2nc3ccccc3s2)CC1 | 67.3% | –
O=C(c1cccc(Br)c1)N1CCN(Cc2cc(=O)n3nc(-c4ccccc4)sc3n2)CC1 | 20.1% [at 57 µM] | –
